For one compound, inhibition results are on record in ChEMBL document CHEMBL1961873, “Compounds: GSK PKIS; Assays: Nanosyn kinase panel” (2012).

In experiment [1] the target is T1, Inhibitor of nuclear factor kappa-B kinase subunit epsilon (Homo sapiens) (UniProt Q14164).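 Note: reported values are averaged percent inhibition figures against human IKKε.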
T1 sequence (whole entry): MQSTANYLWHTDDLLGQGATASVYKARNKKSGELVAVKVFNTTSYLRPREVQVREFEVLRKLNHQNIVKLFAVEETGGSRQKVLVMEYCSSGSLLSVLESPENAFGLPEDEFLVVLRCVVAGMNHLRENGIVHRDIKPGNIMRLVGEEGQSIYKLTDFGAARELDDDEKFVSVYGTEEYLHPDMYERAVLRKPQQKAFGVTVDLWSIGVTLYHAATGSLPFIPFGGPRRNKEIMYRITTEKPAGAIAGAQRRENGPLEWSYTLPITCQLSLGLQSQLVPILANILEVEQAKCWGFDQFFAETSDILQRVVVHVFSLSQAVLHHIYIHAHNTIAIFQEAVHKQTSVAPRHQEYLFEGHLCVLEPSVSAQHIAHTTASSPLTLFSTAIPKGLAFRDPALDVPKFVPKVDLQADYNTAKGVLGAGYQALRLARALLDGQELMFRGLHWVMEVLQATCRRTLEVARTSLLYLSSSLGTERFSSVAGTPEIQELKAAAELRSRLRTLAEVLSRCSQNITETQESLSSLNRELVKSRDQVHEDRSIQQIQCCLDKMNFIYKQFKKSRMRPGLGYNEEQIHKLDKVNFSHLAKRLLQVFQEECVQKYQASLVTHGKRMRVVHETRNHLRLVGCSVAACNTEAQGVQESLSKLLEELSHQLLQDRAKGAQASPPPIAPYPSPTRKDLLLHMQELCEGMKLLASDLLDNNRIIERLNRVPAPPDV
As to conditions: at 1 µM.

Experiment [2] has as its target T2, Serine/threonine-protein kinase Nek1 (Homo sapiens) (UniProt Q96PY6).
T2 sequence (whole entry): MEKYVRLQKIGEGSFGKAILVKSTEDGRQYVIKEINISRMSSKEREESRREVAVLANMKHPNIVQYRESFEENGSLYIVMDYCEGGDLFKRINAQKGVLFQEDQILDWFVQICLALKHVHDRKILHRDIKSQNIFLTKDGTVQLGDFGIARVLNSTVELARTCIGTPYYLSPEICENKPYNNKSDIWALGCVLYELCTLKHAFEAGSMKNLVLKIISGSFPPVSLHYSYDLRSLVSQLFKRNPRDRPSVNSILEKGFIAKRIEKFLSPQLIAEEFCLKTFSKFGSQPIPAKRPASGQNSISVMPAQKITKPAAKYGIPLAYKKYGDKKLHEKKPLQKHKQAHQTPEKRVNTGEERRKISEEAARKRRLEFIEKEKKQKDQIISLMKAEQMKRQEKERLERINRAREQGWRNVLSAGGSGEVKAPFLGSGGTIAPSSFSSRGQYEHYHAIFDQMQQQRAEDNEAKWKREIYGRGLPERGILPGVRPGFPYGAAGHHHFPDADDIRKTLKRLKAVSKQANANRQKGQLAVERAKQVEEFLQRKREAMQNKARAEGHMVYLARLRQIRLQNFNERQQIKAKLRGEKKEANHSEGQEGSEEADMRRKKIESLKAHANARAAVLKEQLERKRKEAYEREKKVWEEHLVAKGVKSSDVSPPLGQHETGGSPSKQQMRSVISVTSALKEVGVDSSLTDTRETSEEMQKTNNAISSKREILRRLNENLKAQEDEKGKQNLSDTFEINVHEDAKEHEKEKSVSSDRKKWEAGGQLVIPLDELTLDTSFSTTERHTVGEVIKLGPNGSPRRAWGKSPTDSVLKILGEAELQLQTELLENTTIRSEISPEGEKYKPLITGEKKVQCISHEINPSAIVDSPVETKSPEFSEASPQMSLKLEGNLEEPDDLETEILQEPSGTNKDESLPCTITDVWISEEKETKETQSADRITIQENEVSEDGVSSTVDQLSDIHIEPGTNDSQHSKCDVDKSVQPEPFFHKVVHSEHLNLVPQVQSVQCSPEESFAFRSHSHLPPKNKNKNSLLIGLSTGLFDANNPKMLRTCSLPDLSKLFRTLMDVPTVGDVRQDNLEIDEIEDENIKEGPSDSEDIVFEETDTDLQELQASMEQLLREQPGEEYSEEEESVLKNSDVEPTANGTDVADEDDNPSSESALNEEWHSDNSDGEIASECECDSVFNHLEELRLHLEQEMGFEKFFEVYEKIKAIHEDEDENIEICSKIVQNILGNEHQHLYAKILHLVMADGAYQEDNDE
As to conditions: at 0.1 µM.

The target of experiment [3] is T2, Serine/threonine-protein kinase Nek1 (Homo sapiens). The following applies: at 1 µM.
Experiment [4] addresses T3, Serine/threonine-protein kinase Nek2 (Homo sapiens) (UniProt P51955).
T3 sequence (whole entry): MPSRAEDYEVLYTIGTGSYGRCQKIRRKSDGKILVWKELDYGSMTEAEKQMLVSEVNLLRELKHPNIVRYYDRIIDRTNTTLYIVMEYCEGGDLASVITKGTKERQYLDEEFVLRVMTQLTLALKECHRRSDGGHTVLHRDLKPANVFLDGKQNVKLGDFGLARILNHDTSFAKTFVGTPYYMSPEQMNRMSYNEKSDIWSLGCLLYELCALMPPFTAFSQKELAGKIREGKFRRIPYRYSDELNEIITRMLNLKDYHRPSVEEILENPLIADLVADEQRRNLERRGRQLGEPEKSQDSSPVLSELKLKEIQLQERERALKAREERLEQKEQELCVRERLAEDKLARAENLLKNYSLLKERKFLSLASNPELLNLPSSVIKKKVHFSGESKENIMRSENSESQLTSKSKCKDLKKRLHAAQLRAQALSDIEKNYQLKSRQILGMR
The following applies: at 0.1 µM.

The target in experiment [5] is T3, Serine/threonine-protein kinase Nek2 (Homo sapiens). The following applies: at 1 µM.
Experiment [6] has as its target Serine/threonine-protein kinase Nek6 (Homo sapiens) (UniProt Q9HC98). As to conditions: at 0.1 µM.
The target is the same in experiment [7]. The following applies: at 1 µM.
Experiment [8] has as its target Serine/threonine-protein kinase Nek7 (Homo sapiens) (UniProt Q8TDX7). The following applies: at 0.1 µM.
The target is the same in experiment [9]. The following applies: at 1 µM.
Experiment [10] deals with T4, Serine/threonine-protein kinase Nek9 (Homo sapiens) (UniProt Q8TD19).
T4 sequence (whole entry): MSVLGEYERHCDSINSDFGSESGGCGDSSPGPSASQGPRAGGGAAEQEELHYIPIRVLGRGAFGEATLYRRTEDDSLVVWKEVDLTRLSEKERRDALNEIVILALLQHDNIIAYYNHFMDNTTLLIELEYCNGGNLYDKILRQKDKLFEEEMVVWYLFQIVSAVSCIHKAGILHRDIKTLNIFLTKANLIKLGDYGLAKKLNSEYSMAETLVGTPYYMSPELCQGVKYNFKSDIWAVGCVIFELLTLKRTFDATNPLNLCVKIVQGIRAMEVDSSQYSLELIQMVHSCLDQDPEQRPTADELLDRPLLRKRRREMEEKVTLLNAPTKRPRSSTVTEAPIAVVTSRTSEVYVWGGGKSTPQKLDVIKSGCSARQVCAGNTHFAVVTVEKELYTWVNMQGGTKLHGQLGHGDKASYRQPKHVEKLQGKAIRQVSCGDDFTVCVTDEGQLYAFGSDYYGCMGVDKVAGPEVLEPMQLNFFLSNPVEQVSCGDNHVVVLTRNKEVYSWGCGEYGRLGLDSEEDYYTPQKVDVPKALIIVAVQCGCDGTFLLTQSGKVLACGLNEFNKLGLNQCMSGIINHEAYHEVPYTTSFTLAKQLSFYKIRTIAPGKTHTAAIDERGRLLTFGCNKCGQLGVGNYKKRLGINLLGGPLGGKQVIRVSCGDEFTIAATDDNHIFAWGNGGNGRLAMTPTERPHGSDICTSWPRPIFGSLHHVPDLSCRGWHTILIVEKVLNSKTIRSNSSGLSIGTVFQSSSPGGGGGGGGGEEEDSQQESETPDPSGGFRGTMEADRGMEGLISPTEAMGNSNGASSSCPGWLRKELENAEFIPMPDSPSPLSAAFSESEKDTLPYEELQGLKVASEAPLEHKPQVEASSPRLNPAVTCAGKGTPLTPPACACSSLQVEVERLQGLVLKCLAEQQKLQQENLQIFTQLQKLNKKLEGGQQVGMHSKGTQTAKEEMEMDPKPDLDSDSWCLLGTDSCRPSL
The following applies: at 0.1 µM.

The target of experiment [11] is T4, Serine/threonine-protein kinase Nek9 (Homo sapiens). The following applies: at 1 µM.
Experiment [12] has as its target Serine/threonine-protein kinase PLK1 (Homo sapiens) (UniProt P53350). The following applies: at 0.1 µM.
Experiment [13] shares this target. As to conditions: at 1 µM.
Experiment [14] addresses T5, Dual specificity protein kinase TTK (Homo sapiens) (UniProt P33981).
T5 sequence (whole entry): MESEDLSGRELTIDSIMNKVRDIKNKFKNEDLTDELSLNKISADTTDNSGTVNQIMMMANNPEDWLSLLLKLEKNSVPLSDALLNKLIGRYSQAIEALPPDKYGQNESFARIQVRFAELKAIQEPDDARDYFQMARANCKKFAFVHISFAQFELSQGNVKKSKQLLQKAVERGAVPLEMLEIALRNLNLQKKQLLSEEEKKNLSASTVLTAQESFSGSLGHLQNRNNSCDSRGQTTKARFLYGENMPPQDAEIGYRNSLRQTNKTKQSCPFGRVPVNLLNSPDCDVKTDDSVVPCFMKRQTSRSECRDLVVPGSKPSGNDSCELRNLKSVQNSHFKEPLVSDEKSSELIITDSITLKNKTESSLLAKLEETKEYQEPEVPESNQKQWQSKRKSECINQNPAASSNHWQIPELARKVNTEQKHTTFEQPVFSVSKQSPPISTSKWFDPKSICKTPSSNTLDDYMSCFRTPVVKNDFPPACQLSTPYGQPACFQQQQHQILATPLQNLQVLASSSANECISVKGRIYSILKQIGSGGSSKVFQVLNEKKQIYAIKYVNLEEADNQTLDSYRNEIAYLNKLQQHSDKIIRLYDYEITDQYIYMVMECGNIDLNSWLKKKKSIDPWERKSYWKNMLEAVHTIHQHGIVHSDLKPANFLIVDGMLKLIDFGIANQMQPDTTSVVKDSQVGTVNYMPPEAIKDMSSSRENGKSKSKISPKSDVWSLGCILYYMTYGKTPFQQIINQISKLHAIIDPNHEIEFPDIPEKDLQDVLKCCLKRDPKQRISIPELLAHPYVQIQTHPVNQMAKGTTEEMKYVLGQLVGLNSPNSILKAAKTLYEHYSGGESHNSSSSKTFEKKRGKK
The following applies: at 0.1 µM.

Experiment [15] deals with T6, Receptor-type tyrosine-protein kinase FLT3 (Homo sapiens), P36888 [D835Y].
T6 sequence (whole entry): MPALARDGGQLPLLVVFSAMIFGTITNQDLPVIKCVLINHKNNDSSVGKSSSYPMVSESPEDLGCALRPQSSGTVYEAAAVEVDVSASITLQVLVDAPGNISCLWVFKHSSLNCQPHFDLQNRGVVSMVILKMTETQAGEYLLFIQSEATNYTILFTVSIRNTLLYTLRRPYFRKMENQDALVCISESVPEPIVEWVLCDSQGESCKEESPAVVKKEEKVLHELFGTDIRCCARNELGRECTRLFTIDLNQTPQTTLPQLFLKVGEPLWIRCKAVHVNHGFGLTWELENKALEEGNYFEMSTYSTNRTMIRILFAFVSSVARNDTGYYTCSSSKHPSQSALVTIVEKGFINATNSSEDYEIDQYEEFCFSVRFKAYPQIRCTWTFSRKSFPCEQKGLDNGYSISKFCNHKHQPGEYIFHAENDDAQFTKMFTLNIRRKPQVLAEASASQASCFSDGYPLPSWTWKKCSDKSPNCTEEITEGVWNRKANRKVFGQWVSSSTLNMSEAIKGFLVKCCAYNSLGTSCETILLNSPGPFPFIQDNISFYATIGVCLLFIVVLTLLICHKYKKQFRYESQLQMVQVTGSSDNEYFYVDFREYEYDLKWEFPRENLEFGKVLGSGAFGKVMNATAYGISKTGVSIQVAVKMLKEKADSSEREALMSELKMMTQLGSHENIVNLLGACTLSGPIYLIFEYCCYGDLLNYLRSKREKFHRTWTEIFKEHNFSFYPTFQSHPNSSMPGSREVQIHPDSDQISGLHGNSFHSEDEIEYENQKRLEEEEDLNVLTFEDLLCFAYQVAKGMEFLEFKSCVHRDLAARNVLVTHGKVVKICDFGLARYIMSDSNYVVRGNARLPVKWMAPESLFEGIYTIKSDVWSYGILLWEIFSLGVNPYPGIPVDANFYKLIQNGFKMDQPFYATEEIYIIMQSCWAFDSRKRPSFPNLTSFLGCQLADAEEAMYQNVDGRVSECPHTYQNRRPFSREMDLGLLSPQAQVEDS
The following applies: at 1 µM.

For experiment [16], the target named is Vascular endothelial growth factor receptor 3 (Homo sapiens) (UniProt P35916). The following applies: at 0.1 µM.
Sequence of Vascular endothelial growth factor receptor 3 (Homo sapiens) (P35916 whole entry): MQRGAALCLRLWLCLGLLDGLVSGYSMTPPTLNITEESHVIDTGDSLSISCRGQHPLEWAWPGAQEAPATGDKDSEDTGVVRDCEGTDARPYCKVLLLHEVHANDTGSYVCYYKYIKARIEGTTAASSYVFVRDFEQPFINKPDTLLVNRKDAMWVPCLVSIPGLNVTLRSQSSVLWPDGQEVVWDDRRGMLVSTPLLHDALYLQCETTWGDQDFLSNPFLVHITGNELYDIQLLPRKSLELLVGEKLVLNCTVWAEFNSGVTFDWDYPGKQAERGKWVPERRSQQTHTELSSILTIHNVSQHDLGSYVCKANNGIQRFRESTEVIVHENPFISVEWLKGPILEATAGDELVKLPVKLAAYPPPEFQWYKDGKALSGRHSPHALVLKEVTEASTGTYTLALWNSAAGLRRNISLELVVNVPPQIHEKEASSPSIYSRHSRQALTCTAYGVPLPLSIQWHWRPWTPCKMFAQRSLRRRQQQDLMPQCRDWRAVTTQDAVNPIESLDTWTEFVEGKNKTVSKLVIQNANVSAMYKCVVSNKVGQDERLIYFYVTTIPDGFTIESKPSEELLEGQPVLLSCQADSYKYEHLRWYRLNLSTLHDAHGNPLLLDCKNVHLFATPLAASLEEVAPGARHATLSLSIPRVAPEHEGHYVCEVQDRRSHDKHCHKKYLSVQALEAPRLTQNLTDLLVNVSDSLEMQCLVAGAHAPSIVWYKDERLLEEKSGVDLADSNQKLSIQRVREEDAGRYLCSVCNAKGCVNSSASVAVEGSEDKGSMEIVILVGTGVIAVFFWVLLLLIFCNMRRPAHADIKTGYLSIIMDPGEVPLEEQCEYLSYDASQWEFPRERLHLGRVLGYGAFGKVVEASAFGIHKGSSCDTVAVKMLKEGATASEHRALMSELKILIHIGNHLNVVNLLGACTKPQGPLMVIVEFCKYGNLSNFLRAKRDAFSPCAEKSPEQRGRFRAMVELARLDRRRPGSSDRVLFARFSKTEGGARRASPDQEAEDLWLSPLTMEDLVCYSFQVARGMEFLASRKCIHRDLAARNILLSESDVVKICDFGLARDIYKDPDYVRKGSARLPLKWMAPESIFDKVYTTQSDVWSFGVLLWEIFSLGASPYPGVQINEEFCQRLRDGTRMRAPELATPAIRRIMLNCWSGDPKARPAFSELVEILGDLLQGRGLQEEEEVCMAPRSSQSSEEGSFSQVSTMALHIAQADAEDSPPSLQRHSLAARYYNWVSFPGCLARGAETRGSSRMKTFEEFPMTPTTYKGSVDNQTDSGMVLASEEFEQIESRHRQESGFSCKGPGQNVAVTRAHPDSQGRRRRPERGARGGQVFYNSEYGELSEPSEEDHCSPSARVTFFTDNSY
Experiment [17] shares this target. As to conditions: at 1 µM.
Experiment [18] addresses Macrophage colony-stimulating factor 1 receptor (Homo sapiens) (UniProt P07333). The following applies: at 0.1 µM.
Experiment [19] shares this target. As to conditions: at 1 µM.
Experiment [20] concerns the target Tyrosine-protein kinase Fyn (Homo sapiens) (UniProt P06241). The following applies: at 0.1 µM.

Sequence of Macrophage colony-stimulating factor 1 receptor (Homo sapiens) (P07333 whole entry): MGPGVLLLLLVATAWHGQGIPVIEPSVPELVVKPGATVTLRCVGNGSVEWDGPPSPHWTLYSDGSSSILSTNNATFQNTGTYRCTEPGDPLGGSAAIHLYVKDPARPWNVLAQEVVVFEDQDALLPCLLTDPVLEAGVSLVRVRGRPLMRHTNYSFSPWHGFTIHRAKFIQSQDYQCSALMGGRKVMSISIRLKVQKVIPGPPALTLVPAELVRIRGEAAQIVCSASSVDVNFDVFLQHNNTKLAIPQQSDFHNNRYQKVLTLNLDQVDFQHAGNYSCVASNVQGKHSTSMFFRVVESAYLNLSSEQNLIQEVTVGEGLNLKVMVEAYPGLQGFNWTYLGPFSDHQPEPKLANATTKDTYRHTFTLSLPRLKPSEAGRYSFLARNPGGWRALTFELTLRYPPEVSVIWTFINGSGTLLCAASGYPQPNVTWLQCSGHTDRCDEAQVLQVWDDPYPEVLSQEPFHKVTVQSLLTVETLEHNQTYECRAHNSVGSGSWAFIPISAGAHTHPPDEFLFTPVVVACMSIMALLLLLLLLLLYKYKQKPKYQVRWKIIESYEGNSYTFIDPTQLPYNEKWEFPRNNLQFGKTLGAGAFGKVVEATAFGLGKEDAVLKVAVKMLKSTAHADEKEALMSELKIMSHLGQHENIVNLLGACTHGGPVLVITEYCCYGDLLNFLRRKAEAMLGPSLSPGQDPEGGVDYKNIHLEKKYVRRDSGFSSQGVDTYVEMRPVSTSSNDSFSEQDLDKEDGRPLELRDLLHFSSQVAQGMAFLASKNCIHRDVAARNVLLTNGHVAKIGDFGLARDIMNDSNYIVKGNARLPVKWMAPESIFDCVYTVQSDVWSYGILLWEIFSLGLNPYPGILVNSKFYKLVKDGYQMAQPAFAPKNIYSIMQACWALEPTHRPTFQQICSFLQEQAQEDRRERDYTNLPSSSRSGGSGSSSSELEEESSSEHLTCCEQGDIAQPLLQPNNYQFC
Sequence of Serine/threonine-protein kinase PLK1 (Homo sapiens) (P53350 whole entry): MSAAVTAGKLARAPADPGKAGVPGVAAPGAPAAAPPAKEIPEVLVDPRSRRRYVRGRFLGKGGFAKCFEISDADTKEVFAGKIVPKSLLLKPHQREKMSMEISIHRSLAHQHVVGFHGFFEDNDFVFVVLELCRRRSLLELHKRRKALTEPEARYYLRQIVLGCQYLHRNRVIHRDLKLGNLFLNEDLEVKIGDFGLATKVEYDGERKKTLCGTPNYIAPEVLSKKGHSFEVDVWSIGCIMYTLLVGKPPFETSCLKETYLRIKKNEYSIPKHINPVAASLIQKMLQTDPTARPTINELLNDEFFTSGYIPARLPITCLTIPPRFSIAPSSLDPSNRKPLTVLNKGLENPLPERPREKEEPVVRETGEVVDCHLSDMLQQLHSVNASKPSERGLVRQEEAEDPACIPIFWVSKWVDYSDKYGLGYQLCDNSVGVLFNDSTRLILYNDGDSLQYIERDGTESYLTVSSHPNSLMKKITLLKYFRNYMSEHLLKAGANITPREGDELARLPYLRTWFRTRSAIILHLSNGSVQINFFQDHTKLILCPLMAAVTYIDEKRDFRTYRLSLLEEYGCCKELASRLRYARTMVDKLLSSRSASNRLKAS
Sequence of Serine/threonine-protein kinase Nek6 (Homo sapiens) (Q9HC98 whole entry): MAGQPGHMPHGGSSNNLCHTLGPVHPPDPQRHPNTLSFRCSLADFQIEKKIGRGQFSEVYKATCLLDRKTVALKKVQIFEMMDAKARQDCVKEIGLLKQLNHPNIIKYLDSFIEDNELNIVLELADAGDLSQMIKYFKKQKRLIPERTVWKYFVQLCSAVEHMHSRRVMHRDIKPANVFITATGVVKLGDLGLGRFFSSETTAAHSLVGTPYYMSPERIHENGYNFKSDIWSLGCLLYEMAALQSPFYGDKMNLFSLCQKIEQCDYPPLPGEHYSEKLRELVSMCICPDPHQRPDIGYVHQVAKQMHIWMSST
Sequence of Serine/threonine-protein kinase Nek7 (Homo sapiens) (Q8TDX7 whole entry, looked up): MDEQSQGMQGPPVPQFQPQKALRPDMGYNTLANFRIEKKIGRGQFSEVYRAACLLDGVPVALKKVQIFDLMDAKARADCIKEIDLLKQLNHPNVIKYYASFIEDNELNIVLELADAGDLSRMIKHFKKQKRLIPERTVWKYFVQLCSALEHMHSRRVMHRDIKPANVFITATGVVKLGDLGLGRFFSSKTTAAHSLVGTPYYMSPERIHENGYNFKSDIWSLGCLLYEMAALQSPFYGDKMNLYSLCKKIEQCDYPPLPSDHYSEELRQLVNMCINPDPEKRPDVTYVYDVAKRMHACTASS
Sequence of Tyrosine-protein kinase Fyn (Homo sapiens) (P06241 2-537 limits assumed): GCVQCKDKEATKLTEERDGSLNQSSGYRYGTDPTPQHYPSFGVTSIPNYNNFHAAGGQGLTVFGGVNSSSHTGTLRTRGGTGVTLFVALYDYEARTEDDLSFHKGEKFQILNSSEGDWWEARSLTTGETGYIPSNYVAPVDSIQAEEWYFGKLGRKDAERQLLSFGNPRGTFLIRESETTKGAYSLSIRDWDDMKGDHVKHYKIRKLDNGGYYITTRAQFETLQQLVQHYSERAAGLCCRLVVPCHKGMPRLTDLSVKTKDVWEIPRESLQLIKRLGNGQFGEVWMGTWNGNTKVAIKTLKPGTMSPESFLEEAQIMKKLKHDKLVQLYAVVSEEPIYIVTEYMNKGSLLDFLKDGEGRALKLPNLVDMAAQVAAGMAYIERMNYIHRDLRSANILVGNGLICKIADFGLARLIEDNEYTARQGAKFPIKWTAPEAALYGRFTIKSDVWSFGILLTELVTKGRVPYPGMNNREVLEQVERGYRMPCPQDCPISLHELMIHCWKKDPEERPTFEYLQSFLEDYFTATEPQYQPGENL

In general, inhibition refers to the drop in the measured response relative to a control, in per cent. A high value points to strong suppression. In the case of `COC(=O)c1ccc2c(c1)C(=Cc1cc(Br)c(O)c(Br)c1)C(=O)N2`, the inhibition in experiment [1] is 13.9%; in experiment [2], 2.53%; in experiment [3], 2.21%; in experiment [4], 4.16%; in [5], 2.86%; in experiment [6], 0.58%. Further, the inhibition was found to be 2.21% in [7]; 4.31% in experiment [8]; 8.9% in experiment [9]; 6.38% in [10]; 11.3% in experiment [11]; 5.7% in [12]. Besides, the inhibition was determined as 17.4% in [13]; 13.3% in experiment [14]; 4.72% in [15]; 1.46% in experiment [16]; 9.65% in [17]; 2.87% in [18]. For the same compound, the inhibition came to 16.5% in experiment [19] and 5.27% in experiment [20].
